The values that follow come from PubChem BioAssay AID371 (SRMLSC, 2006).

Structures are written as SMILES. The whole screen tested about 3,300 compounds, of which about 280 (8.5%) were called active.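 How the source made its calls: active means mean growth inhibition over the two runs of 50% or more; inactive means mean growth inhibition under 50%.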 For the sample, actives were picked, then their nearest neighbours and some compounds at random.

The experiment in a line: A549 NSCLC cell proliferation inhibitors – ATP luminescence, human non-small cell lung line, primary screen (AID 371).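 Further: compound exposure lasted 72 h before the ATP read; 0% = untreated cell signal and 100% = no luminescence left.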 The conditions noted are these: at 10 µM, hits give high values.
For `CN(C)CC(O)COc1ccc(-c2ccc(C#N)cc2)cc1` (centres undefined), the growth inhibition was 64.2% (active).

Take `O=C1NC2c3ccccc3C(=O)N2c2c1cnn2-c1ccccc1` (centres undefined): the growth inhibition was 36.6% (inactive).

On to `CCOC(=O)C1/C(=N\O)CC(C)(O)C(C(=O)OCC)C1c1ccc(OC)c(OC)c1` (centres undefined), for which the growth inhibition was 2.33% (inactive).

As to `CCOC(=O)CNC(=O)CNC(=O)c1ccc(OC)cc1`, the growth inhibition was 2.92% (inactive).

On to `Clc1ccc2[nH]c3c(NCCCN4CCOCC4)ncnc3c2c1`, for which the growth inhibition was 89.9% (active).

`C/C(=N\O)C1(C)N(O)C(C)(C)C(c2ccco2)=[N+]1[O-]` (centres undefined): the growth inhibition was 2.56% (inactive).

For the molecule `CN(C)C(CN1C(=O)C2CC=CCC2C1=O)c1cn(C)c2ccccc12` (centres undefined), the growth inhibition is -4.21% (inactive).

As to `c1ccc2c(c1)[nH]c1c(N3CCSCC3)ncnc12`, the growth inhibition was 33.6% (inactive).

Regarding `CCOC(=O)CSC1=C(C#N)C(=O)NC2(CCCCC2)S1`, the growth inhibition was -4.21% (inactive).

In the case of `CCC(=O)Oc1oc(-c2ccccc2)nc1C=Nc1ccccc1OC`, the growth inhibition was 48.5% (inactive).

For the molecule `CC(=O)O[C@]1(C(C)=O)CC[C@H]2[C@@H]3C=C(C)C4=CC(=O)CC[C@]4(C)[C@H]3CC[C@@]21C`, the growth inhibition is 34.5% (inactive).

As to `c1cc2c(cc1C1=Nn3c(nnc3C3CCCCC3)SC1)OCO2`, the growth inhibition was 50.2% (active).

`CCSc1nnc(NC(=O)C(C)(C(F)(F)F)C(F)(F)F)s1`: the growth inhibition is 61.8% (active).

As to `CC(C)CN1C(=O)NC(NC(=O)c2cccnc2)(C(F)(F)F)C1=O` (centres undefined), the growth inhibition was -0.36% (inactive).

As to `COc1cc(C(=O)Nc2ccc(O)cc2C(=O)O)ccc1OC(C)=O`, the growth inhibition was 2.72% (inactive).

Take `CN1CCN(CCCN2c3ccccc3Sc3ccc(Cl)cc32)CC1`: the growth inhibition is 0.16% (inactive).

For `COc1ccccc1C(=O)NCC(=O)n1nc(C)cc1C`, the growth inhibition is 4.23% (inactive).

For `CN(Cc1ccccc1)c1ncnc2ccc(Br)cc12`, the growth inhibition was 55.5% (active).

Turning to `Cc1ccc(N2C(=O)c3sc4nnc(C)c(=O)n4c3C2=O)cc1`, the growth inhibition was -7.4% (inactive).

For `COc1cccc(Cn2c(NCC(C)C)nc3c2c(=O)n(C)c(=O)n3C)c1`, the growth inhibition is 2.01% (inactive).

`CCOC(=O)C1=C(C)NC(=O)NC1c1ccc2c(c1)OCO2` (centres undefined): the growth inhibition was 5.16% (inactive).

On to `N#Cc1c(N2CCCCC2)nc(N2CCCCC2)c2c1CCN(Cc1ccccc1)C2`, for which the growth inhibition was 19.3% (inactive).

As for `CC(=O)N1CCN(c2nc(CC(C)C)c3c(c2C#N)CCC3)CC1`, the growth inhibition was 22.1% (inactive).

Regarding `Nc1nc(NC(=O)Cc2ccccc2)nn1-c1ccccc1`, the growth inhibition was 6.96% (inactive).
